Experimental data reported in PubChem BioAssay AID485346 (Sanford-Burnham Center for Chemical Genomics, 2010).
In all, about 330,000 compounds went through this assay and about 10,000 (3%) were called active. Many of the other results were omitted from the sample, so actives are more common in it than they were. A number with no mark means an inactive call.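 Rule for the calls: active = inhibition of at least 50% at 8 µM in the primary screen; inactive = the rest.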

Biological target: Protein Mdm4 (Homo sapiens) + E3 ubiquitin-protein ligase Mdm2 (Homo sapiens) (UniProt O15151+Q00987)
Assay: inhibitors of human Mdm2-MdmX association, primary screen, cell-based, luminescence, split luciferase, SaOS-2, uHTS (AID 485346)
Conditions: SaOS-2 split-luciferase Mdm2/MdmX complementation, at 8 µM, active compounds read high

Sequence of Protein Mdm4 (Homo sapiens) + E3 ubiquitin-protein ligase Mdm2 (Homo sapiens) (O15151 whole entry, looked up): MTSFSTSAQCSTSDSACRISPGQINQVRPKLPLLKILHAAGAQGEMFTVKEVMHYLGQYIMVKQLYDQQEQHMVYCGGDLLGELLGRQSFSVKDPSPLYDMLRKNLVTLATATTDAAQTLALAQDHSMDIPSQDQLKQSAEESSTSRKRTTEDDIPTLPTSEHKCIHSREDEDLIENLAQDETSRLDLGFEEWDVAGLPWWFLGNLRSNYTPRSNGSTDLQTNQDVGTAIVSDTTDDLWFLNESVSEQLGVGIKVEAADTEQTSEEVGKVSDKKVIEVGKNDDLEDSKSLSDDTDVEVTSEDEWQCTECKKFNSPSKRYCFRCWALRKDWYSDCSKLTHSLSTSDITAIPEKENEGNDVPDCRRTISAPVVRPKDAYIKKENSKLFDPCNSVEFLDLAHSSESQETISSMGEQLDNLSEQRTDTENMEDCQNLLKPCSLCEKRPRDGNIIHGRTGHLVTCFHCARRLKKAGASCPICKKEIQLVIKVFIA
Sequence of Protein Mdm4 (Homo sapiens) + E3 ubiquitin-protein ligase Mdm2 (Homo sapiens) (Q00987 whole entry, looked up): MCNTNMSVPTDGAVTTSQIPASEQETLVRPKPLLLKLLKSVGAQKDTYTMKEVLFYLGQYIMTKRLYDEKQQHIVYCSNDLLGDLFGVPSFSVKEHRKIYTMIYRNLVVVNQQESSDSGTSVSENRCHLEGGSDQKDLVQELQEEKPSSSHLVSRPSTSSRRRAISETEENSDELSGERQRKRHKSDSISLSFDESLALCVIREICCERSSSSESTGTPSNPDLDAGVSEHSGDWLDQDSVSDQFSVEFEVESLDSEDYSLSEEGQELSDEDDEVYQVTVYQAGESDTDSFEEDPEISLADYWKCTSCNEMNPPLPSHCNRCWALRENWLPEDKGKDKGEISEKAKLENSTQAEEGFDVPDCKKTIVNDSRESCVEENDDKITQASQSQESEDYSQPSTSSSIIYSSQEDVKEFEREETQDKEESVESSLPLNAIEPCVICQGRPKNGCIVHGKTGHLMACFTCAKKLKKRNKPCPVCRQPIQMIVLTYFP

SMILES	inhibition
COCCN(C(=O)C(C)C)c1nnc(-c2ccc(C(C)(C)C)cc2)s1	-22.5%
C[C@@H]1C(c2ccc(F)cc2)=NN(c2ccc(Br)cc2)[C@H]1C(=O)N1CCOC1=O	9.83%
O=C(Nc1ccccc1Cl)/C(Cl)=C(\Cl)S(=O)c1ccccc1 (configuration not stated)	93.6% (active)
CC(C)c1nnc(NC(=O)C2CC(=O)N(CCc3ccc(F)cc3)C2)s1 (configuration not stated)	-16.4%
CCOC(=O)N1CCN(C(=O)c2ccc(S(=O)(=O)Nc3cccc(C(F)(F)F)c3)cc2)CC1	5.75%
CN(C)/C=C(/C(=O)c1ccccc1Cl)S(C)(=O)=O	-2.89%
Cc1ccc(/C=N/NC(=O)C2=NNC(c3ccccc3)(c3ccccc3)C2)c(O)c1	42.2%
C=CCC[C@@H](Cc1ccc(F)cc1)C(=O)O[C@H](CNC(=O)[C@H](CC=C)CC(=O)N(CCO)Cc1ccccc1)c1ccccc1	66.9% (active)
COc1cccc(-c2cccc(NC(=O)C3CCN(C4CCC4)CC3)c2)c1	-1.08%
CCC(c1nnnn1C1CCCC1)N(Cc1cccs1)Cc1cc2cccc(C)c2[nH]c1=O (configuration not stated)	56.1% (active)
C=CCOC(=O)C1=C[C@H](c2ccc(Br)cc2)C[C@H](OCCCCO)O1	25.6%
CNC1(c2nnnn2-c2c(C)cccc2C)CCOC(C)(C)C1 (configuration not stated)	1.22%
COc1ccc(S(=O)(=O)N2CCOCC2)cc1NC(=O)CSc1cc(C)ccc1C	9.92%
COC(=O)Nc1ncc(CN2C(=O)c3ccccc3C2=O)s1	12.4%
Cc1nc(SCC(=O)Nc2cc(C)on2)c2c(C)c(C)sc2n1	79.8% (active)
COc1ccc(-c2c(C(C)=O)c(C)nc3sc4c(=O)n(-c5ccc(C)cc5)nnc4c23)cc1	16.5%
CC[C@]1(O)CC2CN(CCc3c([nH]c4ccccc34)[C@@](C(=O)OC)(c3cc4c(cc3OC)N(C=O)[C@H]3[C@@](O)(C(=O)OC)[C@H](OC(C)=O)[C@]5(CC)C=CCN6CC[C@]43[C@@H]65)C2)C1 (some centres not stated)	67.5% (active)
C=CC1=C(C(=O)O)N2C(=O)[C@@H](NC(=O)/C(=N\OCC(=O)O)c3csc(N)n3)[C@H]2SC1	16%
Cc1ccc(C)c(CN2CCC(CNC(=O)Nc3ccc(C)c(F)c3)CC2)c1	42.6%
Cc1c(C)n(Cc2ccc(Cl)cc2)c2ccc(C(=O)NCCCN3CCOCC3)cc12	45.2%
COc1cc(OC)cc(C(=O)NC2CCN(C(=O)N3c4ccccc4Sc4ccccc43)CC2)c1	9.25%
O=C(N[C@H]1C/C=C\C(c2ccc(F)cc2)N(Cc2ccccc2)C(=O)C1)OCC1c2ccccc2-c2ccccc21 (some centres not stated)	20.2%
O=C(NCc1ccccc1)c1ccc(S(=O)(=O)Nc2cccc(C(F)(F)F)c2)cc1	25.2%
CCc1ccccc1NC(=O)c1ccc2c(c1)CCN2S(C)(=O)=O	24.8%
N#CC1(NC(=O)COC(=O)CSc2ccc(F)cc2)CCCCC1	6.22%
COc1cnc(-c2ccccn2)nc1Oc1ccc(C(C)(C)C)cc1	37.6%
CC(=O)Oc1c(C(=O)c2nnc(C)o2)c(=O)n(Cc2ccccc2)c2ccccc12	53.7% (active)
